# From PubChem BioAssay (NCATS)
# Records with an inconclusive call do not appear. A call without a number means that no potency is given here. The source made the active and inactive calls. Calls come from the whole dose curve; as a rule, active = well fitted curve in the direction sought with a large enough effect; inconclusive = small, poorly fitted or top-dose-only effect, or another doubt; inactive = no such curve, though single readings can be large; an effect the other way counts as inactive or inconclusive. Residues, ends and D or L forms follow the SMILES beside them. *: point of attachment. Cbz = O=C(OCc1ccccc1)*
# What was measured:
# [1] = biological target: Voltage-gated inwardly rectifying potassium channel KCNH2 (Homo sapiens) (UniProt Q12809); assay: qHTS Assay for Small Molecule Inhibitors of the Human hERG Channel Activity (AID 588834); settings: U2OS BacMam hERG, FluxOR thallium flux fluorescence; series mostly up to 46.1 µM;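 note: lower thallium flux fluorescence means stronger hERG block; nearly all actives have a fitted effect of over 50% in size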; note: potency is the fitted concentration of half-maximal effect
# How it was run: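 hERG-BacMam U2OS, 2000 cells/well; 0.7X FluxOR loading 1 hr RT dark; cpd ~10 min 37 °C; stim buffer; FDSS fluorescence 2 min @ 1 s; AC50 Hill fit.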
# [2] = biological target: Glutaminase kidney isoform, mitochondrial (Homo sapiens) (UniProt O94925); assay: qHTS for Inhibitors of Glutaminase (GLS): LOPAC Validation (AID 624146); settings: glutaminase enzyme activity inhibition; series mostly up to 46.1 µM; note: nearly all actives have a fitted effect of over 60% in size; note: potency is the fitted concentration of half-maximal effect
# How it was run: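 Compounds were pin-transferred onto hKGA, after which L-glutamine (1 mM solution) and a detection mix of glutamate oxidase, HRP and Amplex Red were added. Initial and 30 min RT fluorescence reads were collected.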
# [3] = qHTS of Trypanosoma Brucei Inhibitors: LOPAC Validation (AID 624147); settings: purified enzyme assay, luminescence, 45 min; series mostly up to 57.5 µM
# How it was run: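 TbPYK + substrate in 50 mM TEA pH 7.2, 100 mM KCl, 10 mM MgCl2, 0.05% BSA, 0.01% Tween-20; cpd pinned; ADP 130 uM final; 45 min RT; Kinase-Glo Plus 10 min; luminescence endpoint.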
# [4] = biological target: Glucagon-like peptide 1 receptor (Homo sapiens) (UniProt P43220); assay: qHTS of GLP-1 Receptor Agonists: LOPAC Validation (AID 624148); settings: GLP-1R agonist cell assay; series mostly up to 46.1 µM;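 note: higher luminescence signal means agonism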
# How it was run: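 HEK293 cells stably co-expressing GLP-1R and a cAMP-responsive luciferase reporter, plated 12 hours before compound, then incubated 4-6 hr at 37 deg C. Luminescence read 12 min after detection reagent.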
# [5] = qHTS of Nrf2 Activators: LOPAC Validation (AID 624149); settings: Nrf2/ARE reporter cell assay; series mostly up to 46.1 µM
# How it was run: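 ARE reporter activation measured in AREc32 firefly luciferase cells after 24 hr compound exposure; Steady-Glo luminescence.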
# [6] = HTS Assay for Allosteric Antagonists of the Human D2 Dopamine Receptor: Hit Validation in HTRF (AID 624455); settings: Cells stably expressing D1 dopamine receptor, inhibition mode; series mostly up to 46.1 µM;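 note: stable D1 dopamine receptor cell line scored for blocking the D1 response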
# How it was run: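 Signal from an HTRF read-out in D1-expressing stable cells gave hit activity as inhibition of the D1 response.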
# Chain of Glucagon-like peptide 1 receptor (Homo sapiens) (P43220 whole entry, looked up): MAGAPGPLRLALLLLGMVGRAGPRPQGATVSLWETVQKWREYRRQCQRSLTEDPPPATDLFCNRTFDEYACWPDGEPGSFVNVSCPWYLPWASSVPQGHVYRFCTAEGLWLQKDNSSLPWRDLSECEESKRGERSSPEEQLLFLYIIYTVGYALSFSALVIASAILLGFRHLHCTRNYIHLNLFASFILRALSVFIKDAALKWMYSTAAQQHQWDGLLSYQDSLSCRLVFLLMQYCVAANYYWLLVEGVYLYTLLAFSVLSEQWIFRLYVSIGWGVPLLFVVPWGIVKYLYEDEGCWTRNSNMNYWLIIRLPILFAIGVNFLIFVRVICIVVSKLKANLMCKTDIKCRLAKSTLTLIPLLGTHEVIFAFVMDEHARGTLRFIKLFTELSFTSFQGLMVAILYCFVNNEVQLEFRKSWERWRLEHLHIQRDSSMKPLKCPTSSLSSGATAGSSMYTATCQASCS
# Chain of Voltage-gated inwardly rectifying potassium channel KCNH2 (Homo sapiens) (Q12809 whole entry, looked up): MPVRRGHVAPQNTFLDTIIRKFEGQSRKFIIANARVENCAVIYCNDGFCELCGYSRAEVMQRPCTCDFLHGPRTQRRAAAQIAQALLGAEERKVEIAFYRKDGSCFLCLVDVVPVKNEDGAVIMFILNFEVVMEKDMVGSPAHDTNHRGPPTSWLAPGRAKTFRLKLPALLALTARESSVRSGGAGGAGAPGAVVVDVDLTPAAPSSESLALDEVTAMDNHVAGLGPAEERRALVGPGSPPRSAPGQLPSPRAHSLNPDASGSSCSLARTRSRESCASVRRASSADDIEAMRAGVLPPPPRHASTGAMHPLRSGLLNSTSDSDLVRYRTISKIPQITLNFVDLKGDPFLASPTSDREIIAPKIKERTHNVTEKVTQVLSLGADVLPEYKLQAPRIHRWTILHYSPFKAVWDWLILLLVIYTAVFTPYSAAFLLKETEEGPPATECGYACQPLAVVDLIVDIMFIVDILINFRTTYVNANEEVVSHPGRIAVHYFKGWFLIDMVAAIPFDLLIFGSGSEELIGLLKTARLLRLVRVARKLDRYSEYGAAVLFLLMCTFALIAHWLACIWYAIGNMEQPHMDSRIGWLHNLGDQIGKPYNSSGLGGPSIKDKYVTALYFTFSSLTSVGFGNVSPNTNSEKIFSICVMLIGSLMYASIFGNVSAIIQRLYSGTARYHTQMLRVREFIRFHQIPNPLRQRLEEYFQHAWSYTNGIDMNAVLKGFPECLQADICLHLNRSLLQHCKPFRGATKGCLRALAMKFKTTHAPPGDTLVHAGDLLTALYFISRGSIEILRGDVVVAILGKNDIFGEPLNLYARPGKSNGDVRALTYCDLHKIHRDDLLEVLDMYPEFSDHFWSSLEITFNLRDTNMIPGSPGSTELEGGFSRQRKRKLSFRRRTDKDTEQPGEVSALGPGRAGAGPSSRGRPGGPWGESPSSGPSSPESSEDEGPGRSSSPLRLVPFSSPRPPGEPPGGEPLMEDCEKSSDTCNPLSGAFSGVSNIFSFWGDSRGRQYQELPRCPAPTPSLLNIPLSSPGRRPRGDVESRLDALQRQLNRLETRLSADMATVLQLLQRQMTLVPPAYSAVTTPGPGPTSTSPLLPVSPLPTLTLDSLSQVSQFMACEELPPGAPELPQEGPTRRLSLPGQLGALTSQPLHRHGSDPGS
# Chain of Glutaminase kidney isoform, mitochondrial (Homo sapiens) (O94925 whole entry, looked up, canonical isoform): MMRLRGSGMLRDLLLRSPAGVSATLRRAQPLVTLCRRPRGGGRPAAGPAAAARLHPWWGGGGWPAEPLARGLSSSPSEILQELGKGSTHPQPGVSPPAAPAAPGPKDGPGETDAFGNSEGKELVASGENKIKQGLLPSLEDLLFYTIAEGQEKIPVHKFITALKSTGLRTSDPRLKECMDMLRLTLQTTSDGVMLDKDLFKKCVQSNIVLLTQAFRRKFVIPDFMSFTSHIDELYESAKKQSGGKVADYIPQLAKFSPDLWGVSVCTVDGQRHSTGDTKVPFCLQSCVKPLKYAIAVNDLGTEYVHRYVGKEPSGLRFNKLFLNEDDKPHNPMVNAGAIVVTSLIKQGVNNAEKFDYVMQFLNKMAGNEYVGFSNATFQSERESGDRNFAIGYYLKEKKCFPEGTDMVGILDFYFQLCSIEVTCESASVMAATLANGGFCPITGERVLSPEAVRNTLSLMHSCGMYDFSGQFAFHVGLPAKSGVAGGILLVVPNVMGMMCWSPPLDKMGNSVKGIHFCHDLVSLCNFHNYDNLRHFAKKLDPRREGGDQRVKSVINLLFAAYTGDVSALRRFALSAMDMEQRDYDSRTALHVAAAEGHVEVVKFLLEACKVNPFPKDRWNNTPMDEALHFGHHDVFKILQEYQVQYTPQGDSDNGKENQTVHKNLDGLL
SMILES,Potency [1],Potency [2],Potency [3],Potency [4],Potency [5],Potency [6]
NCCC1CCCC(CCN)N1 (stereo not given),inactive,inactive,inactive,inactive,inactive,inactive
C=CC[C@H](N)C(=O)O,inactive,inactive,inactive,inactive,inactive,inactive
CC(C)[C@H](NC(=O)OCc1ccccc1)C(=O)N[C@H](C=O)Cc1ccccc1 (Cbz-Val-Phe-aldehyde),inactive,inactive,inactive,inactive,inactive,inactive
CC(N)=O,inactive,inactive,inactive,inactive,inactive,inactive
O=C(O)C1=CCNCC1,inactive,inactive,inactive,inactive,inactive,inactive
COc1cc(C(O)C(=O)O)ccc1O (stereo not given),inactive,2.82 µM (active),inactive,inactive,inactive,inactive
CNC(=O)c1cc2c(cn1)[nH]c1ccccc12,inactive,inactive,inactive,inactive,inactive,inactive
CCC(=O)N1CCN(C(=O)c2ccccc2)CC1,inactive,inactive,inactive,inactive,inactive,inactive
COc1ccccc1N1CCN(CCCNc2c(C)c(=O)n(C)c(=O)n2C)CC1,inactive,inactive,inactive,inactive,inactive,inactive
C=CCn1c(=O)c2c(nc(-c3ccc(S(=O)(=O)O)cc3)n2C)n(C)c1=O,inactive,inactive,inactive,inactive,inactive,inactive
COC(=O)C(C)(N)Cc1ccc(O)cc1 (stereo not given),inactive,inactive,inactive,inactive,inactive,inactive
N#Cc1cc2nc(O)c(O)nc2cc1[N+](=O)[O-],inactive,inactive,inactive,inactive,inactive,inactive
CCCn1c(=O)c2[nH]c(-c3ccc(S(=O)(=O)O)cc3)nc2n(CCC)c1=O,inactive,inactive,inactive,inactive,inactive,inactive
CC#CCOC(=O)c1c(C)nc2sc3c(c2c1N)CCC(O)C3 (stereo not given),inactive,inactive,inactive,inactive,inactive,inactive
[N-]=[N+]=Nc1ccc(C(=O)CSC[C@H](NC(=O)CC[C@H](N)C(=O)O)C(=O)NCC(=O)O)cc1,inactive,inactive,inactive,inactive,inactive,inactive
COc1cc(CC(=O)O)ccc1O,inactive,2.82 µM (active),inactive,inactive,inactive,inactive
CCCn1c(=O)c2[nH]c(C3CCCC3)nc2n(CCC)c1=O,inactive,inactive,inactive,inactive,inactive,inactive
N#C/C(=C\c1ccc(O)c(O)c1)C(=O)NCCCNC(=O)/C(C#N)=C/c1ccc(O)c(O)c1,inactive,inactive,inactive,inactive,inactive,inactive
CC(=O)O[C@H]1CC2(C)[C@@H](C[C@@H](O)[C@H]3[C@@]4(C)CC[C@@H](O)[C@@H](C)[C@@H]4CC[C@@]32C)C1=C(CCC=C(C)C)C(=O)O (stereo not given in full),inactive,inactive,inactive,inactive,inactive,inactive
CC1CNCCN1S(=O)(=O)c1cccc2cnccc12 (stereo not given),inactive,inactive,inactive,inactive,inactive,inactive

SMILES,Potency [1],Potency [2],Potency [3],Potency [4],Potency [5],Potency [6]
O=C(O)c1cccnc1C(=O)O,inactive,inactive,inactive,inactive,inactive,inactive
O=C(O)/C=C/c1cnc[nH]1,inactive,inactive,inactive,inactive,inactive,inactive
Cc1cccc(C(=O)NCN2CCN(c3ccccc3C#N)CC2)c1,inactive,inactive,inactive,inactive,inactive,inactive
COc1ccc(CCN(C)CCc2ccc(OC)c(OC)c2)cc1OC,6.31 µM (active),inactive,inactive,inactive,inactive,inactive
NC(N)=NC(N)=Nc1cccc(Cl)c1,8.91 µM (active),inactive,inactive,inactive,inactive,inactive
c1ccc2c(c1)CC(N1CCN(c3cccc4c3OCCO4)CC1)C2,15.8 µM (active),inactive,inactive,inactive,inactive,inactive
N=C(N)SCCc1cnc[nH]1,inactive,inactive,inactive,inactive,inactive,inactive
CCC1(O)CC2CN(CCc3c([nH]c4ccccc34)[C@@](C(=O)OC)(c3cc4c(cc3OC)N(C=O)C3[C@]45CCN4CC=C[C@@](CC)([C@@H](OC(C)=O)[C@]3(O)C(=O)OC)[C@H]45)C2)C1 (stereo not given in full),inactive,7.08 µM (active),inactive,inactive,inactive,inactive
CC(=O)NCCc1c[nH]c2ccc(O)cc12,inactive,1 µM (active),inactive,inactive,inactive,inactive
CCCCCCCCCC(=O)NC(CN1CCOCC1)[C@H](O)c1ccccc1 (stereo not given in full),12.6 µM (active),inactive,inactive,inactive,inactive,inactive
CNc1ncnc2c1ncn2[C@H]1C[C@H](OP(=O)(O)O)[C@@H](COP(=O)(O)O)O1,inactive,inactive,inactive,inactive,inactive,inactive
C[C@@]1(C2CCCC2)Cc2cc(OCC(=O)O)c(Cl)c(Cl)c2C1=O,inactive,inactive,inactive,inactive,inactive,inactive
CC(C)(C)NCC(O)COc1cccc2[nH]c(=O)[nH]c12 (stereo not given),inactive,inactive,inactive,inactive,inactive,inactive
NC1C=CC=C(C(=O)O)C1 (stereo not given),inactive,inactive,inactive,inactive,inactive,inactive
O=C(O)c1cc(=O)cc(C(=O)O)[nH]1,inactive,inactive,inactive,inactive,inactive,inactive
NCC(O)(CS(=O)(=O)O)c1ccc(Cl)cc1 (stereo not given),inactive,inactive,inactive,inactive,inactive,inactive
CC(N)(Cc1ccc(O)cc1)C(=O)O (stereo not given),inactive,inactive,inactive,inactive,inactive,inactive
CNCCNS(=O)(=O)c1cccc2cnccc12,inactive,inactive,inactive,inactive,inactive,inactive
COc1ccccc1N1CCN(CCCCNC(=O)c2ccc3ccccc3c2)CC1,1.12 µM (active),inactive,inactive,inactive,inactive,inactive
O=C(O)c1ccccc1Nc1ccccc1,inactive,inactive,inactive,inactive,inactive,inactive

SMILES,Potency [1],Potency [2],Potency [3],Potency [4],Potency [5],Potency [6]
N[C@@H](Cc1ccc(O)c(I)c1)C(=O)O,inactive,inactive,inactive,inactive,inactive,inactive
CN[C@H](CC(=O)O)C(=O)O,inactive,inactive,inactive,inactive,inactive,inactive
Nc1ncnc2c1ncn2C1CCCC1,inactive,inactive,inactive,inactive,inactive,inactive
O=C1C2C=CC=CC2=NC(=S)N1CCN1CCC(=C(c2ccc(F)cc2)c2ccc(F)cc2)CC1 (stereo not given),0.316 µM (active),inactive,inactive,inactive,inactive,inactive
N[C@@H](CCCC(=O)O)C(=O)O,inactive,inactive,inactive,inactive,inactive,inactive
COc1ccccc1N1CCN(CCN(C(=O)c2ccc(F)cc2)c2ccccn2)CC1,11.2 µM (active),inactive,inactive,inactive,inactive,inactive
CCCn1c(=O)c2c(ncn2C)n(CCC)c1=O,inactive,inactive,inactive,inactive,inactive,inactive
O=c1cc(O)cc(/C=C/c2ccc(O)c(O)c2)o1,inactive,1.12 µM (active),inactive,inactive,inactive,inactive
COc1ccc(C(=O)NCc2cccnc2)cc1C(=O)NCc1cccnc1,inactive,inactive,inactive,inactive,inactive,inactive
N#C/C(=C\c1ccc(O)c(O)c1)C(=O)NCCc1ccccc1,3.98 µM (active),1.12 µM (active),inactive,inactive,inactive,inactive
Nc1ncnc2c1ncn2C1CCCO1 (stereo not given),inactive,inactive,inactive,inactive,inactive,inactive
CCSC(=N)N,inactive,inactive,inactive,inactive,inactive,inactive
Cc1nc(N=Nc2cc(S(=O)(=O)O)c3cc([N+](=O)[O-])cc(S(=O)(=O)O)c3c2)c(COP(=O)(O)O)c(C=O)c1O,inactive,inactive,inactive,inactive,inactive,inactive
c1ccc2nc(C3=NCCN3)ccc2c1,inactive,inactive,inactive,inactive,inactive,inactive
O=c1[nH]c2cc(Cl)ccc2c(O)c1-c1ccc(Oc2ccccc2)cc1,inactive,inactive,inactive,inactive,inactive,inactive
CC[N+](CC)(CC)CC(=O)Nc1c(C)cccc1C,inactive,inactive,inactive,,inactive,inactive
OC[C@H]1NC[C@@H](O)[C@@H]1O,inactive,inactive,inactive,,inactive,inactive
CN(C)S(=O)(=O)c1ccc2c(c1)/C(=C/c1cc3c([nH]1)CCCC3)C(=O)N2,7.94 µM (active),inactive,inactive,,inactive,inactive
